Compound activity deposited in PubChem BioAssay by National Center for Advancing Translational Sciences (NCATS).
B2AR arrestin = recruits beta-arrestin to the human beta2-adrenergic receptor; P07550; Potency, µM (top dose mostly 46.1 µM), inactives show at the highest dose activation, usual class: activators; beta-arrestin recruitment to beta2AR, cell-based reporter; 330,000 compounds, 0.02% hits;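 also: potency is read from the fitted curve at half-maximal effect; 0% = DMSO controls and full agonism = EC100 isoproterenol or metaproterenol; nearly all actives have a fitted effect of over 65% in size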
Gal4-VP16 FLuc = counter-screen for ROR gamma inhibitors: Gal4-VP16 reporter. Drosophila S2 Gal4-VP16 UAS-luciferase, luminescence, 20 h. Potency, µM (highest dose often 53.6 µM), without a hit: at the top dose activity, negative = inhibition, usual class: inhibitors. 310,000 compounds, 3.5% hits. AID 2546;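 also: Gal4-VP16 expression switched on by copper sulfate through the metallothionein promoter; potency is read from the fitted curve at half-maximal effect; nearly all actives have a fitted effect of over 50% in size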
TSHR antagonist = blocks TSH signaling through the human TSH receptor; P16473; TSHR-expressing cells, TSH-stimulated cAMP HTRF, 2 h; hits give low values; activity change, negative = inhibition, % at 11.5 µM; 330,000 compounds, 0.2% hits; AID 504810;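 active = activity change below a set negative limit, meaning inhibition stronger than a set level, cut at about -70% in these data; inconclusive = activity change between two set negative limits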
Target sequence (P16473 whole entry, looked up): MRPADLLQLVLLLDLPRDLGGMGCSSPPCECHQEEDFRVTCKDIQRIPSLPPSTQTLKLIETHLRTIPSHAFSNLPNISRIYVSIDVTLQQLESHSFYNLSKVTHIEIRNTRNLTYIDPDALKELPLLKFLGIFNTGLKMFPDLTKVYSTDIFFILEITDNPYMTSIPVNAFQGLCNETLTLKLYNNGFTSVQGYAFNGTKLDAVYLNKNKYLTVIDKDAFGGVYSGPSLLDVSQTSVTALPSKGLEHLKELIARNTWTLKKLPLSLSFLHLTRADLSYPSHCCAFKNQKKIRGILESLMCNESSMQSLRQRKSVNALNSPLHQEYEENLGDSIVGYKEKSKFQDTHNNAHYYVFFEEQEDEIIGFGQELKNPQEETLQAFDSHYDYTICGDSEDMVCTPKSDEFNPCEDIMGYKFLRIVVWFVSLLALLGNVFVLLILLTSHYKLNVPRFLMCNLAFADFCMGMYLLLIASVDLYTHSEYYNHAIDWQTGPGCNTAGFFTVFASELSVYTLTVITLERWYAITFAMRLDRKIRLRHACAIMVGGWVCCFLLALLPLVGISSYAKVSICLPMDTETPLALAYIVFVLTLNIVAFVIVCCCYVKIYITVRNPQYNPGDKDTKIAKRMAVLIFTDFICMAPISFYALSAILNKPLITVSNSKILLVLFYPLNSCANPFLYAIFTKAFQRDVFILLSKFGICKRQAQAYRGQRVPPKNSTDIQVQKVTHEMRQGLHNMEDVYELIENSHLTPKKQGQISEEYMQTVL
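Read-out is FRET at 665 nm (cryptate excitation 337 nm) from a cryptate-tagged anti-cAMP antibody, competed by cell cAMP against cAMP-d2. Compounds are tested on freshly harvested TSHR cells challenged with 4nM TSH (EC80) for 2 hours at 37 deg C.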
RORg inh = inhibitors of mouse ROR gamma transcriptional activity; P51450; Drosophila S2 Gal4-RORgamma UAS-luciferase reporter, 20 h; Potency, µM (series often up to 53.6 µM), for inactives: top-dose activity change, negative = inhibition, usual class: inhibitors; 310,000 compounds, 5.4% hits; also: potency is read from the fitted curve at half-maximal effect; nearly all actives have a fitted effect of over 60% in size
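A Gal4/UAS one-hybrid system in insect cells: metallothionein-promoter Gal4–ROR gamma fusion plus Photinus luciferase reporter. Copper sulfate 700 uM final, 20 hr ambient incubation, luminescent detection after 10 min with reagent.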
ELG1 DNA repair = inhibitors of ELG1-dependent DNA repair in HEK293T cells | Potency, µM (titrated, usually from 46.1 µM), for the others: top-dose activity change, negative = inhibition, most hits filed as inhibitors | 330,000 compounds, 2.3% hits | HEK293T ELG1-luciferase reporter, luminescence, 16 h; DNA damage induced by 5-fluorouridine; also: potency is read from the fitted curve at half-maximal effect; nearly all actives have a fitted effect of over 55% in size
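Reporter activity after DNA damage by 5-fluorouridine is monitored. Compound-treated cells incubate 16 hr at 37 °C, then ONE-Glo is added for 30 min before luminescence reading.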
Active calls of the source: *; ? = inconclusive; . = no result given; [ ] = remark or other dose. The list is not random: actives were taken first. Their share in the collection is about 7.5%. Unless noted, calls follow the shape of the dose curve; as a rule, active = well fitted curve in the direction sought with a large enough effect; inconclusive = small, poorly fitted or top-dose-only effect, or another doubt; inactive = no such curve, though single readings can be large; an effect the other way counts as inactive or inconclusive. Unless noted, % is scaled to controls: 0 for no effect and ±100 for the full control effect.

SMILES | B2AR arrestin | Gal4-VP16 FLuc | TSHR antagonist | RORg inh | ELG1 DNA repair
COc1ccccc1OCCn1cc(/C=N/NC(N)=S)c2ccccc21 | 0% | 2µM* | -6 | 0.5µM* | 18µM*
COc1cc2c(C)nc3c(c(C)nn3-c3ccccc3)c2cc1OC | 0% | 3% | 2 | -4% | -16%
O=C(NCC(=O)N1CCCC(C(F)(F)F)C1)c1ccc(Oc2ccccc2)cc1 (centres undefined) | -1% | 13µM* | -1 | 8.9µM* | ?
Cc1nn2c(NCc3ccccn3)cc(C(C)C)nc2c1-c1ccccc1 | 0% | 0.63µM* | -3 | 0.089µM* | ?
Cc1cc(OCC(=O)N(C(C)C)C(C)C)ccc1Cl | 0% | ? | 8 | 1.6µM* | 4%
CC1(C)Cc2c(C#N)c(NCCN3CCOCC3)nc(-c3ccccc3)c2CO1 | -1% | -3% | 0 | 14% | 8.2µM*
COc1cc2c(cc1NC(=O)COC(=O)CNC(=O)c1ccccc1)oc1ccccc12 | -1% | 6.3µM* | 1 | 11µM* | ?
Oc1cccc(-c2nc3c4c(ncn3n2)-c2ccccc2CC42CCCC2)c1 | 0% | 25µM* | -4 | ? | 8.2µM*
COc1ccccc1NC(=O)NCCc1ccccc1 | -1% | -5% | -4 | 11% | -5%
COc1c2c(cc3oc(CO[C@@H]4O[C@H](CO)[C@@H](O)[C@H](O)[C@H]4O)cc(=O)c13)O[C@H](C(C)(C)O)C2 | 0% | . | 1 | . | ?
Cc1ccccc1-n1c(-c2ccoc2C)n[nH]c1=S | -1% | ? | 4 | 10µM* | ?
O=S(=O)(c1ccc(NCCOc2ccccc2)nc1)N1CCCC1 | 0% | . | -2 | . | 3%
Cc1nnc(N/N=C/c2ccco2)n1N | 0% | 13µM* | 8 | 11µM* | 1%
COc1ccc(NC(=O)CC2SC(=O)NC2=O)cc1 (centres undefined) | 0% | 13µM* | 6 | 11µM* | ?
CCOC(=O)NC[C@H](Cc1ccc(OCCc2nc(-c3ccccc3)oc2C)cc1)N/C(C)=C\C(=O)c1ccc(C(F)(F)F)cc1 | . | -4% | . | 10% | .
OC(COCc1ccc(Cl)cc1)CN1CCN(CC(O)COCc2ccc(Cl)cc2)CC1 (centres undefined) | 0% | -4% | 32 | -8% | 21µM*
O=C1C=C(c2cccc(Br)c2)C[C@@H](c2ccc(Cl)cc2)C1 | 0% | . | -8 | . | 7%
O=C(NC1CC2CCC(C1)N2Cc1ccccc1)c1ccccc1Br (centres undefined) | 0% | 12% | 18 | -28% | 8%
COc1ccccc1-n1c(-c2ccccc2)c[n+]2c1CCc1ccccc1-2 | 0% | 8.9µM* | -17 | ? | 3.3µM*
COC(=O)CSc1nnc(NC(=O)/C=C\c2ccc3c(c2)OCO3)s1 | -2% | -1% | -2 | -7% | -1%
S=C1NCCc2ccc(Cl)cc2C1c1ccccc1Cl (centres undefined) | 0% | 3.5µM* | -23 | 5µM* | -4%
COc1ccc(OC(=O)/C=C/c2ccc([N+](=O)[O-])cc2)cc1 | 1% | 8.9µM* | 0 | ? | -2%
CC1CCCN(CCCNC(=O)C2CC(=O)N(CCc3ccccc3)C2)C1 (centres undefined) | -1% | -9% | 26 | -8% | 15%
Nc1ccccc1C(=O)N(Cc1ccccc1)Cc1ccccc1 | -1% | 3% | 12 | -11% | -9%
S=C(NCc1ccccn1)Nc1cccc(Cl)c1 | 0% | 13µM* | 14 | 6.3µM* | 0%
SMILES | B2AR arrestin | Gal4-VP16 FLuc | TSHR antagonist | RORg inh | ELG1 DNA repair
CN1C(=O)/C(=C/c2cc3c(cc2Br)OCO3)NC1=S | 0% | ? | -1 | 4.5µM* | 9%
COc1ccc(Cl)cc1NC(=O)C1CCN(C(=O)Nc2ccccc2)CC1 | 1% | . | 0 | . | -11%
CC(NC(=O)CSc1ncccn1)c1ccc(Cl)cc1Cl (centres undefined) | 0% | -2% | -7 | 14% | -2%
O=C(CCCN1C(=O)c2cccc3cccc(c23)C1=O)Nc1ccon1 | -1% | -4% | -11 | 16% | -5%
COc1cc(CNc2ncnc3c2[nH]c2ccc(C)cc23)cc(OC)c1 | 0% | -10% | -9 | ? | 21µM*
C=CCOn1c(C)c(C(C)=O)c2c3no[n+]([O-])c3ccc21 | 0% | 3% | -5 | 6% | ?
O=C(Nc1ccncc1)c1ccc2c(c1)S(=O)(=O)c1ccccc1C2=O | 0% | -7% | -14 | 13% | 9.2µM*
CCOC(=O)/C=C1\CN(C(C)c2ccccc2)S(=O)(=O)c2ccccc21 (centres undefined) | 0% | 4% | 6 | -21% | 10%
Cc1ccc(CSCc2nnc(SCC(=O)N3CCN(c4ccccc4)CC3)n2C)cc1 | 0% | ? | -14 | ? | 23µM*
CC(C)NC(=S)N/N=C1\CCCCC1C1CCCCC1 (centres undefined) | 0% | 3.5µM* | -16 | 1µM* | ?
Cc1cc(=O)n(-c2ccc(C(=O)O)cc2)[nH]1 | 0% | -13% | 18 | -13% | 2%
Cn1c(N2CCOCC2)c(/C=N/OC(=O)c2cccnc2Cl)c2ccccc21 | 0% | 0%[10 µM] | -1 | -7% | ?
Cc1ccc(C)c2c(N)c3c(nc12)CCCCC3 (tested in a mixture with another compound) | 0% | 4% | -5 | 9% | 2%
CC1(c2ccccc2)NC(=O)N(CC(=O)Nc2ccccc2C(=O)N2CCCCC2)C1=O (centres undefined) | 0% | . | -2 | . | 13%
Cc1ccc(C(C(=O)NCc2ccc(F)cc2)N(Cc2ccco2)C(=O)c2snc(C(N)=O)c2N)o1 (centres undefined) | -1% | -3% | 25 | 14% | 21µM*
Cc1nn(-c2ccccc2)c(Cl)c1/C=N/NC(=O)OC(C)(C)C | 0% | 1% | -14 | ? | ?
CCC1(c2ccc(Cl)cc2)NC(=S)N(c2ccc(C)c(C)c2)N1 (centres undefined) | 0% | -5% | -7 | ? | 12%
COc1ccccc1-c1nc2c3ccccc3nc(=S)n2[nH]1 | 3% | 1.3µM* | 2 | 0.35µM* | 8%
CCC(=O)NC(=S)Nc1cccc(NC(=O)c2ccc(Cl)cc2Cl)c1 | 0% | 6.3µM* | -3 | 2.8µM* | -16%
COCCNC(=O)CCn1nc(-c2ccc(C)cc2)ccc1=O | 0% | -4% | 2 | -1% | 7%
Cc1c(CCOC(=O)c2ccc(N3CCOCC3)c([N+](=O)[O-])c2)sc[n+]1CC#N | 0% | -5% | -11 | 23% | 5%
O=C(/C=C/c1cn(-c2ccccc2)nc1-c1cccc(Cl)c1)N1CCN(c2ccccn2)CC1 | 0% | 0%[10 µM] | -12 | 36% | 21µM*
CO[C@H]1C[C@@H]2C[C@H](O)C[C@@H](CC(=O)O[C@@H](/C=C\CC(C)C)C[C@@H]3CC[C@H](C)[C@@H](C1)O3)O2 | . | 12%[10 µM] | . | 13%[10 µM] | .
Cn1c(=O)n(CCc2ccccc2)c(=O)c2c1nc1n2CCN1Cc1ccco1 | 0% | 20% | -12 | ? | 21µM*
CN(C)c1ccc(/C=N/NC(=O)C(=O)/C=C2\NC3(CCCC3)Cc3ccccc32)cc1 | -1% | -11% | 17 | 44% | 12µM*
c1ccc2c(NCCN3CCOCC3)nc(-c3ccc4c(c3)OCO4)nc2c1 | . | -17% | . | 18% | .
